Our source for the composite z-score and z-score values is PubChem BioAssay.

Structures are written as SMILES. Active and inactive are the calls of the source. Unless noted, the rule behind the calls is not given here.

Experiment [1] deals with XIP peptide (Xip251-270) binding. The experiment is described as follows: XIP fragment 251-270 binding compounds – biochemical, small-molecule microarray, fluorescence 635/667 nm, 0.1 µg/mL protein, primary screen (AID 1182). Conditions: fluorescent protein binding, 635 nm, higher = more signal, called active from +8 up or from −8 down.
For experiment [2], the system named is XIP peptide (Xip251-270). Put plainly: compounds binding XIP fragment 251-270 – biochemical, small-molecule microarray, fluorescence 635/667 nm, 0.5 µg/mL protein, primary screen (AID 1183). Conditions: fluorescence 635 nm, higher = more signal.
The nature of experiment [3]: blood-stage malaria parasite viability loss – strain 3D7, DAPI fluorescence, 100 nL, primary screen (AID 1184).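 Note: parasites grown inside human red blood cells in medium with human serum.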 Particulars: P. falciparum 3D7 growth, 3 d, higher = more signal.
Experiment [4] concerns the target Homeobox protein Hox-A13 (Mus musculus) (UniProt Q62424). Put plainly: disruptors of Hoxa13 oligonucleotide interaction – biochemical, fluorescence polarization, labeled oligonucleotide, primary screen (AID 1185). Conditions: Hoxa13:DNA binding, 15 min, higher = more signal, called active from +8 up or from −8 down.
Experiment [5] is described as follows: blockers of DNA damage checkpoint Chk1 activation – imaging, HeLa, hydroxyurea, phospho-Chk1 antibody, percent positive cells, primary screen (AID 1186). Particulars: hydroxyurea-induced phospho-Chk1 immunofluorescence imaging, higher = more signal.
The nature of experiment [6]: blockers of DNA damage checkpoint Chk1 activation – imaging, HeLa, hydroxyurea, phospho-Chk1 nuclear intensity, primary screen (AID 1187). Particulars: hydroxyurea-induced phospho-Chk1 immunofluorescence imaging, higher = more signal.

Sequence of Homeobox protein Hox-A13 (Mus musculus) (Q62424 whole entry, looked up): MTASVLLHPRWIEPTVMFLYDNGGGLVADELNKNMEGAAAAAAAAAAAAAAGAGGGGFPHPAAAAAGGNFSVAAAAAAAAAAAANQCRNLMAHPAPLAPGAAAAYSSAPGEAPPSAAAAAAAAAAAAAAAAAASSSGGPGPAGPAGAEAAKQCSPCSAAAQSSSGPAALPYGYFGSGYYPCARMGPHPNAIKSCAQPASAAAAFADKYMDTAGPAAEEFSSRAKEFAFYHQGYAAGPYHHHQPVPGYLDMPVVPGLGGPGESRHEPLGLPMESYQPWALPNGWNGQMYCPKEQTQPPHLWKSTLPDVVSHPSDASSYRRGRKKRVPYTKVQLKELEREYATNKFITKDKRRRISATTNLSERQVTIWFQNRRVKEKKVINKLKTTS

Turning to `COc1ccc([Si](C)(C)[C@H]2[C@H](CCO)O[C@@]3(C(=O)N(Cc4cccc(N5CCCCC5=O)c4)c4ccccc43)[C@@H]2C)cc1`, the composite z-score in experiment [1] was 1.41 (inactive); in experiment [2], 0.589. Moreover, the z-score is -2.7 in experiment [3], -5.06 (inactive) in experiment [4], -1.36 (inactive) in experiment [5] and -0.572 (inactive) in experiment [6].

For `O=c1cccc(-c2cccc(Cl)c2)o1`, the results for the composite z-score in experiment [1] and in experiment [2] were 0.165 (inactive) and 0.108, respectively. Also, the z-score was 0.204 in experiment [3], -0.814 (inactive) in experiment [4], 0.0366 (inactive) in experiment [5] and -0.411 (inactive) in experiment [6].

In the case of `CCOC(=O)C[C@H]1[C@H](OC(=O)c2ccc(C(=O)c3ccccc3)cc2)[C@@H](NC(=O)c2ccc3ccccc3c2)c2cc(OCCCO)ccc2N1C(=O)c1ccccc1`, the composite z-score is 1.39 (inactive) in experiment [1] and 0.444 in experiment [2]. Besides, the z-score in experiment [3] was 1.45; in experiment [4], -0.683 (inactive); in experiment [5], 0.451 (inactive); in experiment [6], 0.0368 (inactive).

Consider `COCCOC(=O)N1C(=O)[C@@]2(c3cc(C#CC4=CCCCC4)ccc31)[C@H](c1ccc(O)cc1)N1[C@H](c3ccccc3)[C@H](c3ccccc3)OC(=O)[C@H]1[C@@H]2C(=O)Nc1nc2ccccc2s1`, for which the composite z-score is 0.863 (inactive) in experiment [1] and 0.843 in experiment [2]. Besides, the z-score in experiment [3] was -1.32; in experiment [4], 1.05 (inactive); in experiment [5], 0.0256 (inactive); in experiment [6], 0.125 (inactive).

Regarding `CC(C)C(O)C1C=CC2C(=O)N(C)C(=O)C2N1Nc1ccccc1` (configuration not stated), the composite z-score is 0.292 (inactive) in experiment [1] and 0.655 in experiment [2]. Also, the z-score in experiment [3] was 0.771; in experiment [4] it was -1.81 (inactive); in experiment [5] it was 0.331 (inactive); in experiment [6] it was 0.193 (inactive).

`COC(=O)[C@]1(CCS(=O)(=O)c2ccccc2)N=C(c2ccc(OCCCO)cc2)O[C@@H]1c1ccccc1CN=[N+]=[N-]`: the values for the composite z-score in experiment [1] and in experiment [2] were 0.867 (inactive) and 0.769, respectively. Also, the z-score in experiment [3] is -2.2; in experiment [4], -0.936 (inactive); in experiment [5], -0.375 (inactive); in experiment [6], -0.574 (inactive).

As for `CC(C)C(O)C1C=CC2C(=O)N(C)C(=O)C2N1N(c1ccccc1)c1ccccc1` (configuration not stated), the composite z-score in experiment [1] was 0.618 (inactive); in experiment [2], 0.123. For the same compound, the z-score was 0.0202 in experiment [3], -4.48 (inactive) in experiment [4], 0.307 (inactive) in experiment [5] and 0.0802 (inactive) in experiment [6].

Take `C=CC1c2cc(O)c(OC)cc2CCN1Cc1sc2ccccc2c1Cl` (configuration not stated): the composite z-score in experiment [1] is 0.51 (inactive); in experiment [2], 0.618. Besides, the z-score in experiment [3] was -0.614; in experiment [4], -2.71 (inactive); in experiment [5], 0.326 (inactive); in experiment [6] it was -0.0459 (inactive).

Consider `[N-]=[N+]=Nc1ccccc1C[C@@]1(C(=O)O)N=C(c2ccc(OCCCO)cc2)O[C@@H]1c1ccccc1`, for which the composite z-score was 0.57 (inactive) in experiment [1] and 0.707 in experiment [2]. The z-score in experiment [3] was -0.188; in experiment [4] it was -5.79 (inactive); in experiment [5], 0.167 (inactive); in experiment [6], 0.149 (inactive).

On to `CCOC(=O)C1=CC[C@@H](c2ccccc2)N(S(=O)(=O)c2ccc(C)cc2)C1`, for which the composite z-score in experiment [1] is -0.4 (inactive); in experiment [2], -0.654. For the same compound, the z-score was -0.557 in experiment [3], -2.76 (inactive) in experiment [4], 0.107 (inactive) in experiment [5] and -0.749 (inactive) in experiment [6].

With `C=CCOC(=O)[C@H]1[C@@H]2C(=O)O[C@@H](c3ccccc3)[C@@H](c3ccccc3)N2[C@@H](c2ccc(OCCOC(=O)[C@H]3C[C@H]4C(=O)N[C@@H](CCCC[N+](C)(C)C)C(=O)N4[C@H]3c3cccc(OCCO)c3)cc2)[C@]12C(=O)Nc1ccc(I)cc12`, the results for the composite z-score in experiment [1] and in experiment [2] were 0.261 (inactive) and 0.617, respectively. Moreover, the z-score in experiment [3] was -1.87; in experiment [4] it was 1.47 (inactive); in experiment [5], -0.714 (inactive); in experiment [6] it was -0.783 (inactive).

Consider `COc1ccc([Si](C)(C)[C@@H]2[C@@H](CCO)O[C@]3(C(=O)N(Cc4cccc(N5C(=O)c6cccc7cccc5c67)c4)c4ccccc43)[C@H]2C)cc1`, for which the composite z-score in experiment [1] was 0.875 (inactive); in experiment [2], 0.635. The z-score was -2.52 in experiment [3], -1.52 (inactive) in experiment [4], -0.758 (inactive) in experiment [5] and 0.0003 (inactive) in experiment [6].

On to `C=CCOC(=O)[C@H]1[C@@H]2C(=O)O[C@@H](c3ccccc3)[C@@H](c3ccccc3)N2[C@@H](c2ccc(OCCOC(=O)[C@H]3C[C@H]4C(=O)N[C@@H](Cc5ccccc5)C(=O)N4[C@H]3c3cccc(OCCO)c3)cc2)[C@]12C(=O)Nc1ccc(I)cc12`, for which the composite z-score was 0.893 (inactive) in experiment [1] and 0.464 in experiment [2]. Further, the z-score in experiment [3] was -1.65; in experiment [4] it was 0.643 (inactive); in experiment [5] it was 0.27 (inactive); in experiment [6], -0.0401 (inactive).

As for `COc1ccc(C(O)C2C=CC3C(=O)N(c4ccccc4)C(=O)C3N2Nc2ccccc2)cc1OCc1ccccc1` (configuration not stated), the results for the composite z-score in experiment [1] and in experiment [2] were 0.0123 (inactive) and 0.713, respectively. For the same compound, the z-score in experiment [3] is -0.0742; in experiment [4] it was -1.8 (inactive); in experiment [5], 0.302 (inactive); in experiment [6], -0.156 (inactive).

For `O=C1C[C@]2(c3ccc([N+](=O)[O-])cc3)C(=O)N(Cc3ccccc3)c3cc(CO)ccc3[C@H]2N1CC12CC3CC(CC(C3)C1)C2`, the results for the composite z-score in experiment [1] and in experiment [2] were 0.0547 (inactive) and -1.46, respectively. Further, the z-score in experiment [3] was -0.734; in experiment [4], -1.07 (inactive); in experiment [5], 0.0585 (inactive); in experiment [6], -0.785 (inactive).

Turning to `CC(C)N1CC=CC23O[C@@H]4C=CCOC(=O)[C@@H]4[C@H]2C(=O)N(C(C)CO)[C@@H]3C1=O` (some centres not stated), the composite z-score in experiment [1] was -0.409 (inactive); in experiment [2], 0.291. The z-score is 0.383 in experiment [3], -3.67 (inactive) in experiment [4], 0.113 (inactive) in experiment [5] and -0.0881 (inactive) in experiment [6].

With `O=C1NC(=O)C2C1C=CC(C(O)c1cc(C(F)(F)F)cc(C(F)(F)F)c1)N2Nc1ccc(Cl)cc1Cl` (configuration not stated), the composite z-score in experiment [1] was 1.75 (inactive); in experiment [2], 0.154. Besides, the z-score in experiment [3] is 0.0295; in experiment [4], -5.48 (inactive); in experiment [5] it was 1.15 (inactive); in experiment [6], 1.26 (inactive).
